In the library only some 21% were active in any assay of this set; here they are far more common.
TDP1 cell CPT: qHTS for Inhibitors of human tyrosyl-DNA phosphodiesterase 1 (TDP1): qHTS in cells in presence of CPT. chicken DT40 Tdp1-/-;hTDP1 cells + 20 nM CPT, ATP luminescence, 48 h. Potency, µM (highest dose often 46.2 µM), hits mostly inhibitors. 12% of 420,000 active; note: nearly all actives have a fitted effect of over 55% in size
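Chicken DT40 Tdp1-/- cells complemented with human TDP1, 400 cells/well, exposed to compounds plus 20 nM camptothecin for at least 48 h at 37 C; viability read as ATP content by CellTiter-Glo luminescence.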
IL1B secr inh: qHTS for Inhibitors of Inflammasome Signaling: IL-1-beta AlphaLISA Primary Screen | 4.7% of 360,000 active | activity change, % at 57.5 µM | THP-1 LPS/ATP IL-1B secretion, AlphaLISA, 16 h; stronger effect = lower value; in the data active = activity change below about -50%; inconclusive = mostly about -30% to -49%
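Secreted IL-1B measured by AlphaLISA bead assay after 16 h compound exposure of THP-1 cells; compounds (final up to 57.5 uM) added 1 h before LPS (250 ng/mL) and ATP (1.25 mM) stimulation; lower signal means less secretion.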
DRD3 agonist: qHTS of D3 Dopamine Receptor Agonist: qHTS; D(3) dopamine receptor (Homo sapiens), P35462; D3R DiscoveRx beta-arrestin cells, luminescence, 90 min; max activation, %; 0.58% of 410,000 active; AID 652048, 2013; in the data active = max activation above about 30%
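Agonist-mode cell screen: cells plated at 1500/well and incubated overnight at 37 °C, then exposed to library compounds for 90 min at 37 °C. Detection reagent was added for 30–60 min at room temperature, and luminescence was read.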
ClpP mod: qHTS Assay for Activators of ClpP; ATP-dependent Clp protease proteolytic subunit (Bacillus subtilis (strain 168)), P80244; Potency, µM (top dose mostly 57.5 µM); 1.9% of 340,000 active; purified B. subtilis ClpP, FRET peptide cleavage, 20 min; active = well fitted falling curve with a large enough effect; inconclusive = small, poorly fitted or top-dose-only effect; inactive = no such curve, though single readings can be large or run the other way; note: the source files actives as falling curves though it sought activators and does not explain the sign; nearly all actives have a fitted effect of over 65% in size
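ClpP 10 microg/mL final, pH 8 Tris/KCl buffer with BSA, glycerol, Tween-20; compound pinned in; FRET-FV substrate; RT 20 min; Ex320/Em430; ΔFRET vs ADEP 5.8 microM, DMSO, no enzyme.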
D3 antag: qHTS of D3 Dopamine Receptor Antagonist: qHTS | 2.5% of 360,000 active | D3R cells, DiscoveRx beta-arrestin luminescence, antagonist mode; stronger effect = lower value | AID 652054, 2013 | max response, negative = inhibition, %; in the data active = max response below about -50%; inconclusive = no clear call, values can overlap the other calls
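Cells expressing the human receptor were seeded at 1500 cells/well, incubated overnight at 37 degrees C in 5% CO2, then exposed to library compounds with dopamine controls for 90 minutes at 37 degrees C before luminescent detection.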
DT40 TDP1 no CPT: qHTS for Inhibitors of human tyrosyl-DNA phosphodiesterase 1 (TDP1): qHTS in cells in absence of CPT; DT40 Tdp1-/- hTDP1 cells, no CPT, ATP luminescence, 48 h; Potency, µM (top dose mostly 46.2 µM), hits mostly inhibitors; 15% of 420,000 active; note: nearly all actives have a fitted effect of over 55% in size
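Chicken DT40 Tdp1-/- cells stably complemented with human TDP1 were seeded at 400 cells/well with DMSO in place of 20 nM camptothecin. After compound pinning, cells grew at least 48 hr at 37 °C; viability read by CellTiter-Glo luminescence.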
Large screens that a line does not name were inactive. Unless noted, calls come from the whole dose curve; as a rule, active = well fitted inhibition curve with a large enough effect; inconclusive = small, poorly fitted or top-dose-only effect; inactive = flat fitted curve, though single readings scatter.

CCCCC(CC(O)COCCC)c1n[nH]c(=S)n1-c1ccccc1 (configuration not stated)	none (no result: ClpP mod)
CCc1ccc(NC(=O)Nc2nnc(N(C)C3CCCCC3)s2)cc1	TDP1 cell CPT inconclusive, DT40 TDP1 no CPT inconclusive (no result: IL1B secr inh, D3 antag)
C[C@@H]1CN([C@H](C)CO)C(=O)CCCn2nncc2CO[C@@H]1CN(C)S(C)(=O)=O	none
Cc1nc2ccccn2c1CN(C)C(=O)C1CCC(=O)N(Cc2cccc(F)c2)C1 (configuration not stated)	none
c1csc(-c2nc3nc4ccccc4nc3n2Cc2ccc3c(c2)OCO3)c1	TDP1 cell CPT 18µM, IL1B secr inh inconclusive, DT40 TDP1 no CPT inconclusive
COc1ccc(N2CCN(S(=O)(=O)c3c(C)nc4scc(C)n4c3=O)CC2)cc1	DT40 TDP1 no CPT inconclusive
COC(=O)c1ccccc1NC(=O)CSc1nc(Nc2ccccc2)nc(N2CCOCC2)n1	TDP1 cell CPT inconclusive, DT40 TDP1 no CPT inconclusive
CSc1cccc(NS(=O)(=O)c2ccc3c(c2)oc(=O)n3C)c1	TDP1 cell CPT 23µM, DT40 TDP1 no CPT inconclusive
Cc1ccc(-c2nnc(Nc3cccc(O)c3)c3ccccc23)cc1S(=O)(=O)NCC1CCCO1 (configuration not stated)	TDP1 cell CPT inconclusive, DT40 TDP1 no CPT 23µM (no result: IL1B secr inh, D3 antag)
COc1cccc(-c2oc3c(c2C(=O)OCCN2CCCCC2)C(O)CCC3)c1 (configuration not stated)	TDP1 cell CPT inconclusive, D3 antag -55, DT40 TDP1 no CPT inconclusive
Cc1nn(-c2ccccn2)c(N)c1N=O	none (no result: ClpP mod)
COc1ccc(C(=Cc2ccccc2)C(=O)O)cc1	none (no result: ClpP mod)
COc1cc2[nH]cc(C(=O)NCCc3ccccc3)c(=O)c2cc1OC	TDP1 cell CPT inconclusive, ClpP mod inconclusive, DT40 TDP1 no CPT inconclusive
CN1CCN(c2nc(Nc3ccc(F)cc3)nc(Nc3ccc(F)cc3)n2)CC1	TDP1 cell CPT 21µM, IL1B secr inh -56, DT40 TDP1 no CPT inconclusive
O=S(=O)(c1ccc(F)cc1)N1CCN(c2nc(-c3ccccc3)nc3ccccc23)CC1	TDP1 cell CPT inconclusive, ClpP mod inconclusive, DT40 TDP1 no CPT 13µM (no result: IL1B secr inh, DRD3 agonist, D3 antag)
O/N=C1/CCc2cccc3cccc1c23	ClpP mod inconclusive
COc1ccc(N(C)S(=O)(=O)c2cccc(C(=O)Nc3ccc4c(c3)OCCO4)c2)cc1	TDP1 cell CPT 16µM, DT40 TDP1 no CPT 15µM (no result: ClpP mod)
Cn1c(=O)[nH]c(=O)c2c1nc(CN1CCN(c3ccccc3F)CC1)n2CCCc1ccccc1	TDP1 cell CPT inconclusive, DT40 TDP1 no CPT 14µM
O=c1oc2ccccc2c2oc3cc(O)c(O)cc3c12	none (no result: ClpP mod)
COC(=O)CCCCCn1c(-c2ccccc2)cn2c3c(=O)n(C)c(=O)n(C)c3nc12	DT40 TDP1 no CPT inconclusive (no result: IL1B secr inh, D3 antag)
CC(C)Nc1ncnc2c1ncn2[C@H]1CN(Cc2cccnc2)C[C@@H](CO)O1	none
COc1ccc(Nc2c(-c3ccsc3)nc3nc(C)cc(C)n23)cc1	TDP1 cell CPT inconclusive, DT40 TDP1 no CPT inconclusive (no result: IL1B secr inh, D3 antag)
CCN1CCN(C(c2cccc(OC)c2OC)c2nnnn2Cc2ccco2)CC1 (configuration not stated)	none (no result: ClpP mod)
CC(C(=O)NCCS(=O)(=O)c1ccc(Br)cc1)S(=O)(=O)c1ccc(Cl)cc1 (configuration not stated)	IL1B secr inh -50, DT40 TDP1 no CPT inconclusive (no result: ClpP mod)
Cc1cccnc1C(NC(=O)C1CCN(Cc2ccc(Oc3ccccc3)cc2)CC1)c1ccc(F)cc1 (configuration not stated)	TDP1 cell CPT 23.1µM, IL1B secr inh -66.8, D3 antag -67.2, DT40 TDP1 no CPT inconclusive
Brc1ccsc1-c1csc(-c2ccncc2)n1	DT40 TDP1 no CPT inconclusive
COc1ccc(CCNC/C=C/c2ccccc2)cc1	TDP1 cell CPT inconclusive, IL1B secr inh -68, D3 antag -59, DT40 TDP1 no CPT inconclusive (no result: ClpP mod)
O=C(NCc1nnc(SCC(=O)N2CCOCC2)o1)c1ccccc1	none
NCCCC[C@H]1CN=C(N)N1CCCCC1CCCCC1	TDP1 cell CPT inconclusive, IL1B secr inh -64, DT40 TDP1 no CPT inconclusive
Cc1ccc(-c2nn(-c3ccccc3)cc2C(=O)N2CCN(C3CCS(=O)(=O)C3)CC2)cc1 (configuration not stated)	none
O=C1N[C@@H](Cc2ccccc2)COC(=O)[C@@H](Cc2ccc(F)cc2)CC/C=C/C[C@@H]1CC(=O)N(CCO)Cc1ccccc1	TDP1 cell CPT inconclusive, DT40 TDP1 no CPT inconclusive
CCn1c(=S)sc2c(=O)n(CC(=O)Nc3cc(OC)ccc3OC)c(C)nc21	TDP1 cell CPT inconclusive, DT40 TDP1 no CPT 18.4µM (no result: ClpP mod)
Cc1[nH]nc(Nc2ccc(C(C)C)cc2)c1[N+](=O)[O-]	IL1B secr inh -51.4, DT40 TDP1 no CPT inconclusive (no result: ClpP mod)
CCOC(=O)C1CCCN(C(=O)c2cc(-c3ccccc3)cs2)CC1 (configuration not stated)	TDP1 cell CPT inconclusive, DT40 TDP1 no CPT inconclusive
Cc1cccc(CN2CCC(n3nccc3NC(=O)CCCc3ccccc3)CC2)c1	TDP1 cell CPT inconclusive, IL1B secr inh inconclusive, D3 antag inconclusive, DT40 TDP1 no CPT 21µM
Cc1ccc(C(=O)CN(CCCC(N)=O)S(=O)(=O)c2ccc([N+](=O)[O-])cc2)cc1	none
Cc1sc2ncnc(SC(C)C(=O)N3c4ccccc4Sc4ccccc43)c2c1C (configuration not stated)	TDP1 cell CPT 20.6µM, DT40 TDP1 no CPT 23.1µM
CC(C)(C)NCC(=Cc1ccccc1)C(=O)c1ccccc1	TDP1 cell CPT 2.06µM, IL1B secr inh -101.7, D3 antag inconclusive, DT40 TDP1 no CPT 2.06µM
O=C(/C=C/c1ccc(Cl)cc1Cl)NC(=S)Nc1ccc(CN2CCOCC2)cc1	TDP1 cell CPT 16µM, D3 antag -83, DT40 TDP1 no CPT 13µM
O=C(CCl)NCCCN(C(=O)C(Cl)Cl)c1ccc([N+](=O)[O-])cc1	TDP1 cell CPT 9.2µM, DT40 TDP1 no CPT 13µM
Cn1c(=O)c2c(ncn2CCOc2ccc(Br)cc2)n(C)c1=O	TDP1 cell CPT inconclusive, DT40 TDP1 no CPT 16.4µM (no result: ClpP mod)
COC(=O)CSc1ccc(C#N)c(SCC(=O)OC)c1	IL1B secr inh -105, ClpP mod 14µM
